{"source": "paper PMC5540273", "about": "(PLoS ONE, 2017);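 further: KINOMEscan kinase panel screen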", "conditions_in_all_cases": "concentration: 1 μM, replicates: in singlicate; n = 1", "key": {"YANK3": {"tested_on": "T1, YANK3", "T1 construct": "gene STK32C"}, "YES": {"tested_on": "T2, YES", "T2 construct": "gene YES1"}, "YSK1": {"tested_on": "T3, YSK1", "T3 construct": "gene STK25"}, "YSK4": {"tested_on": "T4, YSK4", "T4 construct": "gene MAP3K19"}, "ZAK": {"tested_on": "ZAK"}, "ZAP70": {"tested_on": "ZAP70"}, "p38-alpha": {"tested_on": "T5, p38-alpha", "T5 construct": "gene MAPK14"}, "p38-beta": {"tested_on": "T6, p38-beta", "T6 construct": "gene MAPK11"}, "p38-delta": {"tested_on": "p38-delta"}, "p38-gamma": {"tested_on": "T7, p38-gamma", "T7 construct": "gene MAPK12"}}, "data": [{"smiles": "C[C@@H](Oc1cc(-n2cnc3ccc(NC(=O)NC(C)(C)C)cc32)sc1C(N)=O)c1ccccc1Cl", "note": "[GSK346294]", "values": [{"measurement": "%Inh", "setting": "YANK3", "result": 12, "unit": "%"}, {"measurement": "%Inh", "setting": "YES", "result": 3, "unit": "%"}, {"measurement": "%Inh", "setting": "YSK1", "result": 0, "unit": "%"}, {"measurement": "%Inh", "setting": "YSK4", "result": 3, "unit": "%"}, {"measurement": "%Inh", "setting": "ZAK", "result": 0, "unit": "%"}, {"measurement": "%Inh", "setting": "ZAP70", "result": 6, "unit": "%"}, {"measurement": "%Inh", "setting": "p38-alpha", "result": 32, "unit": "%"}, {"measurement": "%Inh", "setting": "p38-beta", "result": 0, "unit": "%"}, {"measurement": "%Inh", "setting": "p38-delta", "result": 30, "unit": "%"}, {"measurement": "%Inh", "setting": "p38-gamma", "result": 2, "unit": "%"}]}, {"smiles": "Cn1cc(-c2ccc3c(c2)CCN3C(=O)Cc2ccccc2Cl)c2c(N)ncnc21", "note": "[GSK2608885]", "values": [{"measurement": "%Inh", "setting": "YANK3", "result": 23, "unit": "%"}, {"measurement": "%Inh", "setting": "YES", "result": 99.7, "unit": "%"}, {"measurement": "%Inh", "setting": "YSK1", "result": 20, "unit": "%"}, {"measurement": "%Inh", "setting": "YSK4", "result": 0, "unit": "%"}, {"measurement": "%Inh", "setting": "ZAK", "result": 97.9, "unit": "%"}, {"measurement": "%Inh", "setting": "ZAP70", "result": 0, "unit": "%"}, {"measurement": "%Inh", "setting": "p38-alpha", "result": 99.9, "unit": "%"}, {"measurement": "%Inh", "setting": "p38-beta", "result": 99.5, "unit": "%"}, {"measurement": "%Inh", "setting": "p38-delta", "result": 26, "unit": "%"}, {"measurement": "%Inh", "setting": "p38-gamma", "result": 20, "unit": "%"}]}, {"smiles": "O=C(NCCNc1ccnc(Nc2ccc(F)cc2)n1)Nc1ccccc1F", "note": "[GSK1379880]", "values": [{"measurement": "%Inh", "setting": "YANK3", "result": 0, "unit": "%"}, {"measurement": "%Inh", "setting": "YES", "result": 9, "unit": "%"}, {"measurement": "%Inh", "setting": "YSK1", "result": 0, "unit": "%"}, {"measurement": "%Inh", "setting": "YSK4", "result": 26, "unit": "%"}, {"measurement": "%Inh", "setting": "ZAK", "result": 0, "unit": "%"}, {"measurement": "%Inh", "setting": "ZAP70", "result": 0, "unit": "%"}, {"measurement": "%Inh", "setting": "p38-alpha", "result": 0, "unit": "%"}, {"measurement": "%Inh", "setting": "p38-beta", "result": 0, "unit": "%"}, {"measurement": "%Inh", "setting": "p38-delta", "result": 52, "unit": "%"}, {"measurement": "%Inh", "setting": "p38-gamma", "result": 0, "unit": "%"}]}, {"smiles": "Fc1ccc(-c2ncn(CCCN3CCOCC3)c2-c2cccnc2)cc1", "note": "[SB-211743]", "values": [{"measurement": "%Inh", "setting": "YANK3", "result": 0, "unit": "%"}, {"measurement": "%Inh", "setting": "YES", "result": 0, "unit": "%"}, {"measurement": "%Inh", "setting": "YSK1", "result": 0, "unit": "%"}, {"measurement": "%Inh", "setting": "YSK4", "result": 22, "unit": "%"}, {"measurement": "%Inh", "setting": "ZAK", "result": 0, "unit": "%"}, {"measurement": "%Inh", "setting": "ZAP70", "result": 0, "unit": "%"}, {"measurement": "%Inh", "setting": "p38-alpha", "result": 0, "unit": "%"}, {"measurement": "%Inh", "setting": "p38-beta", "result": 0, "unit": "%"}, {"measurement": "%Inh", "setting": "p38-delta", "result": 0, "unit": "%"}, {"measurement": "%Inh", "setting": "p38-gamma", "result": 48, "unit": "%"}]}, {"smiles": "N#Cc1ccc(-c2cc(-c3c[nH]nc3-c3ccccn3)ccn2)cc1", "note": "[GW693028]", "values": [{"measurement": "%Inh", "setting": "YANK3", "result": 6, "unit": "%"}, {"measurement": "%Inh", "setting": "YES", "result": 13, "unit": "%"}, {"measurement": "%Inh", "setting": "YSK1", "result": 0, "unit": "%"}, {"measurement": "%Inh", "setting": "YSK4", "result": 33, "unit": "%"}, {"measurement": "%Inh", "setting": "ZAK", "result": 15, "unit": "%"}, {"measurement": "%Inh", "setting": "ZAP70", "result": 0, "unit": "%"}, {"measurement": "%Inh", "setting": "p38-alpha", "result": 30, "unit": "%"}, {"measurement": "%Inh", "setting": "p38-beta", "result": 0, "unit": "%"}, {"measurement": "%Inh", "setting": "p38-delta", "result": 22, "unit": "%"}, {"measurement": "%Inh", "setting": "p38-gamma", "result": 0, "unit": "%"}]}]}
